The source of these data is PubChem BioAssay AID434926 (Sanford-Burnham Center for Chemical Genomics, 2010).

For the test, the target named is Intestinal-type alkaline phosphatase (Homo sapiens) (UniProt P09923). The test can be described thus: human IAP activators, confirmation, biochemical, luminescence, single concentration, uHTS hits (AID 434926). The following applies: purified IAP, CDP-Star luminescence, 30 min; at 8.3 µM; hits give low values.

Structures are written as SMILES. This is one part of the list. Values without a mark were called inactive.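 Rule for the calls: active = at least twofold enzyme activation in any of six single-dose repeats, which the averaged readout prints as negative percent; inactive = the rest.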

Intestinal-type alkaline phosphatase (Homo sapiens), sequence (P09923 whole entry, looked up): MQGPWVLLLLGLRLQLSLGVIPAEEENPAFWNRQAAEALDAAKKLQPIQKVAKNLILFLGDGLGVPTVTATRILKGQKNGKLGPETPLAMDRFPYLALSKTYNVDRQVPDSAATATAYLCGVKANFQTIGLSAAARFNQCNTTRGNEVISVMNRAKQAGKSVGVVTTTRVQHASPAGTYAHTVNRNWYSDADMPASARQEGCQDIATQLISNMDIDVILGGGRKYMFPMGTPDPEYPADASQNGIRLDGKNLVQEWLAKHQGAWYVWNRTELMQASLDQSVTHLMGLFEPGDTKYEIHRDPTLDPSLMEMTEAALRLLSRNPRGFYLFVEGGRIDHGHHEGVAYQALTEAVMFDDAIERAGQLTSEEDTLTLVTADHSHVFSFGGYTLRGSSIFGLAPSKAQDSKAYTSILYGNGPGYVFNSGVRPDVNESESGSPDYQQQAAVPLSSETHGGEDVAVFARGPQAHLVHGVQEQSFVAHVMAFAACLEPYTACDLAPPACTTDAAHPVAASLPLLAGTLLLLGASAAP

For `COc1ccccc1N=Nc1c(O)[nH]c(=S)[nH]c1=O`, the activation (%Activity, negative = activation) was 4.66%.
With `CN(c1ccccc1)c1ccc([N+](=O)[O-])c2nonc12` the figure was -1.35%.
